From the supplement of paper PMC6555819

Tests used:
Experiment in all cases: PBM binding z-score (relative to random genomic background probes); higher = stronger binding; sequences stand for … in GC…GCGATTGACAGCGTAGAATGAAGG
[1] = tested on: RARb homodimer (NR concentration 270 nM)
Outline: (§1)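 Probes were double-stranded and carried 34-nt variable regions with direct-repeat seeds, single-nucleotide variants, half-site ablations and random human genomic background sequences, printed on custom Agilent 4×180K protein-binding microarrays. Arrays were incubated 1 h with ligand-free nuclear receptor dimers in PBS pH 7.4, 2% milk, 0.02% Triton X-100, 1 mM DTT, 0.2 mg/mL BSA and 0.4 mg/ml salmon testes DNA. Antibodies against each partner (one per run) detected binding, and scanned fluorescence was regression-normalized. Binding z-scores use the random background probes as reference.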

[2] = tested on: RARg:RXRa (NR concentration 270 nM, RXRa partner concentration 90 nM)
Outline: as §1

[3] = tested on: RARg homodimer (NR concentration 270 nM)
Outline: as §1

[4] = tested on: RXRa DBDmut IVT, anti-RXR (DBD mutation: RXRa K156A/R161A, NR concentration 90 nM)
Outline: as §1

[5] = tested on: RXRa homodimer (NR concentration 180 nM)
Outline: as §1

[6] = tested on: THRa:RXRa (NR concentration 90 nM, RXRa partner concentration 90 nM)
Outline: as §1

[7] = tested on: THRa homodimer (NR concentration 90 nM)
Outline: as §1

[8] = tested on: VDR homodimer (NR concentration 270 nM)
Outline: as §1

Row | Sequence | PBM binding z-score [1] | PBM binding z-score [2] | PBM binding z-score [3] | PBM binding z-score [4] | PBM binding z-score [5] | PBM binding z-score [6] | PBM binding z-score [7] | PBM binding z-score [8]
1 | CCGACTGGGGCAAGTTTACCATAACGCACAGCCA | 0.697 | 0.446 | 0.667 | 0.533 | 0.261 | -0.0579 | -0.484 | 0.132
2 | CCTGCTAGATCATGGTCAGCTAATCTACAGTATG | -0.429 | -0.127 | 0.142 | 0.516 | -0.185 | -0.68 | -1.23 | -0.86
3 | AGAATGAGGTTATACGTAGATCAGCGAAGAAAGT | 0.428 | 1.76 | 0.909 | 1.41 | 2.13 | 1.99 | 0.0645 | 0.803
4 | ATATGTCGGTTAGCTGGGGTCATTCAGACTAGGC | 3.58 | 3.65 | 2.68 | 1.59 | 5.28 | 4.56 | 3.31 | 4.56
5 | CCGAGTAGGTTATGGGGCATTCATGCAACGGTGA | 0.909 | 0.699 | 0.725 | 0.0977 | 0.697 | 0.148 | -0.334 | 0.21
6 | CCTGCTAGGTTAATGGTCAGCTAAAGCAGCTCGC | 0.863 | 0.422 | 0.563 | 0.452 | 0.173 | 0.215 | -0.284 | -0.175
7 | GCGACTGGGTCATCAGCAGGTTACCATAACTTAA | 2.55 | 4.89 | 3.53 | 0.877 | 3.03 | 2.88 | 0.268 | 0.085
8 | TAGCCTAGGTCAGATCGGGCCACTATACGCTATA | 2.48 | 2.78 | 3.37 | -0.221 | 1.48 | 4.72 | 0.493 | 0.0583
9 | CCGAGTAGGTTATGGGGCATCCAGGCAACGGTGA | 0.911 | 0.651 | 0.586 | -0.816 | 0.858 | 0.523 | 0.159 | -0.188
10 | CGTCCAAGGTCAAAGGTCAGTGTAGAGATGACGG | 5.37 | 8.64 | 8.04 | 3.99 | 10.1 | 4.77 | 2.77 | 3.86
11 | CGTAGCAGGCCAATCTGGGTCACTCAAGGCTTGA | 1.95 | 0.96 | 1.26 | 0.317 | 0.616 | 3.65 | 0.645 | -0.295
12 | CCTACTGGGCCACGAAAGGTCAATGATTCAGTGA | 4.81 | 4.94 | 4.64 | 0.165 | 4.81 | 3.66 | 0.66 | 0.883
13 | CGAACGAGGGCATGAGTTGATAGCCAATGCCGAT | 0.853 | 1.34 | 1.88 | 2.3 | 1 | 1.24 | -0.039 | 1.56
14 | TCATATAGGTAAACAGGTGAAAGCCCGTAAGTTA | 0.749 | 0.546 | 0.364 | 1.2 | 1.64 | 0.571 | 0.487 | -0.138
15 | AGTCAAAGTTCACTAGGTAACGTATGATTCAGCT | 3.72 | 4.86 | 5.88 | 4.22 | 3.76 | 2 | 0.141 | 3.34
16 | ACAGACCGGTGAGTGAAGGTAACTCAGCTGGACG | -0.506 | -0.114 | -0.11 | -0.55 | -0.109 | 0.21 | -0.915 | -0.72
17 | ATCTCTAGATAAAGATAGTTCAGTGAATGCAAAT | 0.48 | 0.16 | 0.499 | -0.299 | 0.282 | 0.263 | -0.124 | 0.668
18 | AGAACGAGGGCACGCTGAGTTGTTAGCAGAGTAG | 1.16 | 1.85 | 2.11 | 1.95 | 1.55 | 1.73 | -0.0744 | 1.29
19 | CCTCGGAGGACAACATGAGGTCAGAGCTGCCAGA | 3.88 | 3.49 | 3.52 | 1.15 | 2.13 | 4.08 | 3.51 | 2.43

Row | Sequence | PBM binding z-score [1] | PBM binding z-score [2] | PBM binding z-score [3] | PBM binding z-score [4] | PBM binding z-score [5] | PBM binding z-score [6] | PBM binding z-score [7] | PBM binding z-score [8]
20 | ATCTCTAGGTAAGACTGAGTTCAGTGAAGAACGC | 1.05 | 0.569 | 0.377 | 1.38 | 0.265 | 1.25 | 0.797 | 3.47
21 | AGTCAAAGTTCAGGACGAGGTAACGTCAAGCACG | 3.13 | 4.98 | 4.9 | 2.71 | 3.29 | 3.98 | 1.52 | 2.33
22 | TCATATCGGTAAATGCTAGGTGAAAGTCCGATCT | 0.513 | -0.0615 | 0.173 | 1.14 | 0.375 | 0.889 | 0.553 | 0.0162
23 | TAGCCAAGGTCATTGGGCCAGTATAGTACGCATC | 4.21 | 5.55 | 5.5 | 3.08 | 5.46 | 4.06 | 2.04 | 3.47
24 | TCGTGTAGATCAATAGAGGTTAAGAAAGTGCGCT | 1.47 | 0.551 | 0.428 | 0.621 | 1.23 | 2.09 | -0.291 | 0.428
25 | CCTCGAAGGACAGAAGGTCAGAGCTGTCCGCTTT | 3.54 | 3.21 | 2.98 | 0.128 | 1.76 | 1.62 | 0.0154 | 0.121
26 | CCATACAGGTGAGAAGGTAACTCAGCCTCGATTA | 0.666 | 0.662 | 0.72 | 0.319 | 0.539 | 0.148 | 0.348 | -0.195
27 | AGAATGAGGTTATTAAGATCGGGGAATTGCGGTC | 0.767 | 0.927 | 0.627 | 2.18 | 1.38 | 2.2 | 0.74 | 1.27
28 | TTACCAAGGTGAAGGACGTTGATCCCTCTGTAGA | 0.644 | 0.43 | 0.524 | -0.216 | 0.672 | 1.66 | 0.562 | -0.106
29 | TGAATGAGGTTATAAGAACAGGGAACGTTGCAAA | -0.0181 | 1.21 | 1 | 0.468 | 1.89 | 1.62 | 0.00377 | 0.365
30 | CCTACTGGGCCACGAAAGGTCATTGATTCAGTGA | 4.53 | 4.73 | 4.37 | 0.61 | 5.18 | 3.67 | 0.798 | 2.59
31 | TGTTGTAGATCAACAGGAGGTTAAGAAAGATCGA | 0.36 | 1.06 | 0.365 | -0.89 | 0.741 | 0.863 | -0.492 | -0.0284
32 | GGAACGAGGGCATTCGAGTTAATAGCATGGCGAT | 0.504 | 1.33 | 1.59 | 2.83 | 1.09 | 3.22 | -0.196 | 2.58
33 | CCTAGCAGGCCCATCTGGGTCACTCAAGGCTTGA | 1.64 | 0.5 | 0.267 | -1.2 | 0.768 | 2.23 | 0.0226 | -0.0686
34 | ATATGTGGGTTAAGGGTCATTCAGGTTGGTTCGC | 3.84 | 4.83 | 3.59 | 2.43 | 6.27 | 3.62 | 2.41 | 4.82
35 | GCTTACGGGGCAAAGGTTATAGCATGAATAGAAT | 1.58 | 3.73 | 1.43 | 1.11 | 4.42 | 1.89 | -0.425 | -0.046
36 | TGTCAAAGTTCAAAGGTAAAGTAAGTATCCACAC | 3.74 | 6.33 | 6.06 | 4.16 | 7 | 3.08 | -0.134 | 3.53
37 | CCAGACAGCTGAGAAGGTAACTCAGCCTCGATTA | -0.378 | -0.436 | -0.0751 | -0.0865 | -0.206 | -0.157 | -0.306 | -0.494
38 | CCTGCTAGGTCACTGGTCAGCTAAAGCAGCTCGC | 3.08 | 3.82 | 4.65 | 1.68 | 2.59 | 2.7 | 0.97 | 0.123

Row | Sequence | PBM binding z-score [1] | PBM binding z-score [2] | PBM binding z-score [3] | PBM binding z-score [4] | PBM binding z-score [5] | PBM binding z-score [6] | PBM binding z-score [7] | PBM binding z-score [8]
39 | ATATGTATGTTATCGGGTCATTCAGTTTGCGCAT | 2.47 | 2.01 | 1.75 | 1.81 | 2.28 | 3.26 | 2.66 | 3.18
40 | CGTCCAATGTCAGAGAGGTCAGTGAATGCCGAGT | 4.14 | 3.35 | 3.8 | 1.27 | 2.57 | 2.75 | 1.37 | 2.91
41 | TCGAGTGGGTTAGGGGCATTCAGAATGGCGTCGA | 1.21 | 0.178 | -0.204 | 0.231 | 0.603 | 1.23 | 0.84 | 1.54
42 | TCATATAGGTAAATGCTATGTGAAAGTCCGATCT | -0.22 | 0.473 | 0.452 | 1.17 | 0.894 | 0.0535 | 0.0976 | 0.435
43 | GCTACAGGGTCAAGGCCAGAGTACGCGTATTGAT | 3.58 | 5.38 | 5.17 | 3 | 5.92 | 3.42 | 1.38 | 2.4
44 | CTACCAAGGTGAACAAGGCCGTTGATTACTATTC | 0.956 | 0.749 | 0.894 | 0.53 | 0.695 | 2.18 | 1.08 | 0.0898
45 | GGAACGAGGGCATTAGAGTTGATAGCATGGCGAT | 0.848 | 1.11 | 1.65 | 2.84 | 0.695 | 2 | -0.303 | 2.49
46 | ACTAGCAGGCCAAGTTGGGGTCACTCAAACAAAG | 3.81 | 4.97 | 3.25 | 0.825 | 5.2 | 4.16 | 2.89 | 3.34
47 | GCTCGGAAGACAAGGTCAGAGCTTTGTCCGTAGA | 2.34 | 2.28 | 1.86 | 0.349 | 2.11 | 2.52 | 0.95 | 0.19
48 | ATATGTACGTTAGCTGGGGTCATTCAGACTAGGC | 3.2 | 3.67 | 2.5 | 2.23 | 5.37 | 4.01 | 3.2 | 5.16
49 | TCTAGTTGGTCACGGAGGTCAAACACGACGGGTA | 4.53 | 5.24 | 5.02 | 1.28 | 5.47 | 3.78 | 2.02 | 3.62
50 | ATACCAAGGTGATCGTGACGTCGTTGATACTAAC | 0.537 | 0.459 | 0.417 | 0.283 | 0.575 | 1.05 | 0.655 | -0.00274
51 | CAAACTAGGTCGCAGAGGTCAAAGTCCGTGCGTA | 4.96 | 6.18 | 5.62 | 2.9 | 6.96 | 4.19 | 1.67 | 5.86
52 | AGAAAGAGGTTAAGATCAGGGAAACAGAATACAT | 1.42 | 2.54 | 1.86 | 0.244 | 2.82 | 2.02 | 0.45 | 0.57
53 | TCTTGTAGATTAAAGGTTAAGAAAGCCGAAGCCT | 1.05 | 1.04 | 0.588 | 0.892 | 1.99 | 1.09 | -0.228 | 0.123
54 | TCTATTAGTTGAAGGGCAACAGACGAGTCCGTTT | 1.14 | 0.634 | 0.745 | 1.68 | 0.567 | 0.209 | 0.0682 | 1.55
55 | GGTACAGGGTCAAGGCCAGAGTACGCGTATTGAT | 3.76 | 5.41 | 5.03 | 1.78 | 5.91 | 3.58 | 1.26 | 2.94
56 | TCTATTAGTTGAAGGACAACCGACGAGTCCGTTT | 0.756 | 0.368 | 0.728 | 2.05 | 0.435 | 0.552 | 0.684 | 1.62
